Outcome data for 72 compounds are collected here from PubChem BioAssay AID1053173 (Broad Institute, 2014).

Hit rate of the full screen: of about 1,500 compounds, about 390 (26%) were called active. No rule for the calls is given here. A selection follows. Measured potencies and affinities stand elsewhere.

The target in the assay is Histone-lysine N-methyltransferase NSD2 (Homo sapiens) (UniProt O96028). Put plainly: blockers of NSD2 H4 peptide methylation – biochemical, AlphaScreen, cherry-picked samples, dose response (AID 1053173). The note with it: 120 min; series mostly up to 10 µM. In general terms: Bead proximity is the source of the signal in Alpha formats.
Sequence of Histone-lysine N-methyltransferase NSD2 (Homo sapiens) (O96028 whole entry, looked up): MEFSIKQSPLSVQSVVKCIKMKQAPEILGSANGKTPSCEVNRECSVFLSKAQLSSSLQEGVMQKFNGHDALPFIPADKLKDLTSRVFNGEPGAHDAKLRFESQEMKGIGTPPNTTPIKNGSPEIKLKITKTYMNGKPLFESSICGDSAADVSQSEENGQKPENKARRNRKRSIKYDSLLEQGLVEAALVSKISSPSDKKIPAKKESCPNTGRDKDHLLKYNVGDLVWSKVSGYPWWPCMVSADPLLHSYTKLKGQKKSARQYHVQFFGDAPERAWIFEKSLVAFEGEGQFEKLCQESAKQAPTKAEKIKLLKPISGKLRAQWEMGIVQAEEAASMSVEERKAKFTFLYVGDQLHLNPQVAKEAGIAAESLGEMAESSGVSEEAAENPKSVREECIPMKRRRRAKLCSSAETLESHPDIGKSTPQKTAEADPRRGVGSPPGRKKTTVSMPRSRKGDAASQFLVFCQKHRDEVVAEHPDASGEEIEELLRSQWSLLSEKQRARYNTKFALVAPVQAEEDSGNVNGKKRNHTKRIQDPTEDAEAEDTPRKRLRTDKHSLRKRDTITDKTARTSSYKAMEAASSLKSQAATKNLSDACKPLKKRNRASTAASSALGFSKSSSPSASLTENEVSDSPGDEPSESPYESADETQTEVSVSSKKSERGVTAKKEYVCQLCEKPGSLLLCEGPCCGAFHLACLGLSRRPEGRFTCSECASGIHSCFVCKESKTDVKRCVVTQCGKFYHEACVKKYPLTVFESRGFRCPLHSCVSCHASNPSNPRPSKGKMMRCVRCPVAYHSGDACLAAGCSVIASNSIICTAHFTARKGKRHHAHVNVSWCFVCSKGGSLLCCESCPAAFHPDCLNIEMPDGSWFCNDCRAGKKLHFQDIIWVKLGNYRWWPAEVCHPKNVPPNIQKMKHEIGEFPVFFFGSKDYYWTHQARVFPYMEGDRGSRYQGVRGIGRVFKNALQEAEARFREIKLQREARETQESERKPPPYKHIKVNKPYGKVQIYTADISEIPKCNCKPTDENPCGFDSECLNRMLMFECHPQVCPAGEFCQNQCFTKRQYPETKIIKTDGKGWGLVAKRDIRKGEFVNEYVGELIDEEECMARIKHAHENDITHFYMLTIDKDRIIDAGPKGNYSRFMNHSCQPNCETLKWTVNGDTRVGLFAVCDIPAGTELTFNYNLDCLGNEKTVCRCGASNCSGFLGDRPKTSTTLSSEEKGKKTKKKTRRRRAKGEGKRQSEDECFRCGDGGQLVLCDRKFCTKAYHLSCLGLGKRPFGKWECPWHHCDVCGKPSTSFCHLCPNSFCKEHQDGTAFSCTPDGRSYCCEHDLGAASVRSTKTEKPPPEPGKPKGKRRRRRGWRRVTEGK
Take `Nc1ccc(N(CCO)CCO)cc1`: the outcome was inactive. On to `O=C(CSCC(=O)N1CCOCC1)Nc1nc(-c2ccccc2)cs1`, for which the compound was classed as inactive. Regarding `Cc1cccc(NC(=O)CCN2CCCCC2)c1`, the compound was classed as inactive.

With `O=C(OC(C(=O)NC1CCCCC1)c1ccccn1)c1cccs1` (configuration not stated), the call was inactive. With `C/C(NCCc1ccccc1)=C1/CCOC1=O`, the compound was called inactive.

Turning to `COC(=O)c1ccc(/C=N/N2CCN(Cc3ccccc3)CC2)cc1`, the call was inactive. The entry for `CCCCCCCCn1cnc2c(N)c(C)c(C)cc21` is “inactive”; for `Cc1cc(Cl)cc(Br)c1OCCCN1C(=O)NC(C)(C)C1=O` it is “inactive”.

Regarding `CC(=O)C1=C(O)C(=O)N(Cc2cccnc2)C1c1ccccc1` (configuration not stated), the outcome was inactive.

For the compound `Cc1ccc(OCc2cnc(Cl)s2)c(C)c1`, the call was inactive. For the compound `CC(=O)N=Cc1c(C)c(C#N)c(=O)n(C)c1O`, the compound was classed as inactive. As to `Oc1cccc(NC(=S)N=Nc2c(O)[nH]c3ccc(Br)cc23)c1`, the compound was classed as inactive. Turning to `CCOc1ccc2nc(SCC(=O)NCc3ccco3)sc2c1`, the outcome was inactive.

Turning to `N#Cc1c(NC(=O)c2ccncc2)sc2c1CCC2`, the result was inactive. Regarding `COC(=O)N/N=C1/C/C(=N\NC(=O)OC)c2ccccc21`, the outcome was inactive.

In the case of `COc1cc(OC)nc(NC2OC(=O)c3ccccc32)n1` (configuration not stated), the call was inactive. On to `CC(CS(=O)(=O)c1ccc2c(c1)NC(=O)CS2)C(=O)NCc1ccccc1Cl` (configuration not stated), for which the outcome was inactive. `CC(Nc1cccc2ccccc12)C(=O)N/N=C/c1ccccn1` (configuration not stated): the outcome was inactive.

Take `Cc1cccc(/C=N/NC(=O)C(C)Nc2cccc3ccccc23)n1` (configuration not stated): the compound was called inactive. With `Cc1ccc(Cl)cc1NC(=O)C[n+]1ccc(Cc2ccc([N+](=O)[O-])cc2)cc1`, the compound was called inactive.

For the compound `O=C(CSc1nnc(-c2ccccc2O)o1)NC1CCCCC1`, the result was inactive.

In the case of `O=C(O)CN1C(=O)/C(=C\c2cccc(OCc3ccc(F)cc3)c2)SC1=S`, the outcome was inactive. Regarding `Cc1cccc(C)c1NC(=O)c1c[nH]c2ccccc12`, the compound was classed as inactive. Turning to `O=C1/C(=C/c2ccccc2)CN(C(=O)CCN2CCOCC2)C/C1=C\c1ccccc1`, the compound was called inactive. Turning to `O=Cc1ccc(OC(=O)C2CC(=O)N(c3ccc(F)cc3)C2)cc1` (configuration not stated), the call was inactive. For `Cc1ccc(NC(=O)C[n+]2ccn(C3=C([O-])c4ccccc4C3=O)c2)cc1`, the call was inactive. The entry for `Cc1c(C(=O)NC(C)C)oc2c1-c1[nH]ncc1CC2` is “inactive”; for `O=C(Nc1nnc(SCc2ccc(F)cc2)s1)c1ccccn1` it is “inactive”. For the compound `c1ccc(CN2CCN(c3nc(-c4ccccc4)nc(-n4ccnc4)n3)CC2)cc1`, the outcome was inactive. Regarding `O=C1NC(NS(=O)(=O)c2ccccc2)(C(F)(F)F)C(=O)N1c1cccc(Cl)c1` (configuration not stated), the call was inactive. In the case of `CC(C)Sc1nnc([C@H](Cc2c[nH]c3ccccc23)NC(=O)OC(C)(C)C)o1`, the compound was classed as inactive. Consider `O=[N+]([O-])c1cccc(NC(=S)N2CCOCC2)c1`, for which the call was inactive. As for `CCOC(=O)c1cc(S(=O)(=O)Nc2ccc(OC)cc2OC)cn1C`, the outcome was inactive. As for `Cc1cc(C)nc(NS(=O)(=O)c2ccc(NC(=O)c3ccccc3Br)cc2)n1`, the result was inactive. In the case of `CCNC(=O)Cc1ccc(NS(=O)(=O)c2ccc(F)cc2)cc1`, the outcome was inactive. On to `NS(=O)(=O)c1ccc(CNC(=O)CCCSc2ccccc2)cc1`, for which the result was inactive.

Turning to `O=S(=O)(Nc1cc(Sc2cccc3cccnc23)c(O)c2ccccc12)c1ccccc1`, the call was inactive. `O=C1NC2=C(CCc3ccccc32)C(c2ccccc2)N1` (configuration not stated): the compound was classed as inactive. In the case of `Cc1cccn2c(=O)c3cc(C(=O)NCCCn4ccnc4)n(C)c3nc12`, the outcome was inactive. With `CCOc1cc(C(=O)NCC(=O)N2CCC3(CC2)NCCc2[nH]cnc23)cc(OCC)c1OCC`, the call was inactive. As for `O=[N+]([O-])c1ccc(N/N=C/c2cccs2)nc1`, the call was inactive. Consider `CCOc1ccc(N)cc1OC`, for which the compound was called inactive. Regarding `CCN(CC)CCNC(=O)c1cccc(NC(=O)C(=O)c2cc(Br)ccc2NC(C)=O)c1`, the compound was classed as inactive. In the case of `O=C(/C=C/c1ccc(Cl)cc1Cl)NCc1ccco1`, the compound was called inactive.

Regarding `CC1Cc2ccccc2N1C(=O)COc1cccc(-n2cnnn2)c1` (configuration not stated), the result was inactive. To `COc1ccc(CNC(=O)CN(c2ccc(C)cc2)S(=O)(=O)c2c(C)noc2C)cc1` belongs “inactive”; to `Cc1cc(F)c(F)c(C(=O)N2C(C)CCCC2C)c1Cl` (configuration not stated), “inactive”; to `CC1(C)Cc2cccc(OCC(=O)O)c2O1`, “inactive”. `Cc1cc(=O)n(-c2ccc3ccccc3n2)[nH]1`: the compound was classed as inactive. Regarding `COc1ccc2nc(NC(=O)CS(=O)(=O)c3ccc(C)cc3)sc2c1`, the compound was called inactive. Consider `COc1ccc(N2C(=O)C3C(C2=O)C(C(=O)c2ccc(Cl)cc2)N2CCCC32)cc1` (configuration not stated), for which the compound was called inactive.

As to `COc1ccc(CCCc2n[nH]c(=S)n2C)cc1C`, the outcome was inactive. For the compound `CCOc1ccc(NC(=O)CSc2nnc(C34CC5CC(CC(C5)C3)C4)n2C)cc1`, the outcome was inactive.

In the case of `CCN(CC)CCNC(=O)CN1C(=O)COc2ccc(S(=O)(=O)N3CCOCC3)cc21`, the result was inactive.

Consider `Cc1ccc(Cl)cc1N1CCN(C(=O)c2ccc3nc[nH]c3c2)CC1`, for which the outcome was inactive. For `CCOc1ccc(NC(=O)CSc2nc3ccccc3c(=O)n2CCCC(=O)N2CCCC2)cc1`, the result was inactive. Regarding `O=C(O)CN1C(=O)/C(=C/c2ccc(SCc3ccccc3)o2)SC1=S`, the call was inactive. For the compound `O=C1Cc2ccccc2C(=O)N1c1ccccc1`, the compound was called inactive. For `Clc1ccc(C2=CSC3=Nc4cccc5cccc(c45)N23)cc1`, the result was inactive.

As to `CN1/C(=N\O)c2cccc3cccc1c23`, the outcome was inactive.

With `Cc1nn(CC(=O)Nc2nnc(C(C)C)s2)c(=O)c2ccccc12`, the outcome was inactive. In the case of `Cc1cccc(Nc2nnc(-c3ccc(N4CCOCC4)c([N+](=O)[O-])c3)c3ccccc23)c1`, the compound was classed as inactive. On to `CC(C)(C)c1[nH]nc2c1C(c1ccoc1)C(C#N)=C(N)O2` (configuration not stated), for which the outcome was inactive. Consider `Fc1ccc(CNc2nc(-c3cccnc3)nc3ccccc23)cc1`, for which the call was inactive. For `COC1=CC(=O)C(OC)=C(OC)C1=O`, the result was inactive.

Turning to `N#CCC(=O)c1sccc1-n1cccc1`, the outcome was inactive. Regarding `CNC(=O)c1ccc(-c2cc(C(F)(F)F)nn2C)s1`, the compound was called inactive.

As for `Cc1[nH]n(-c2ccccc2)c(=O)c1C(c1ccc(C(=O)O)cc1)c1c(C)[nH]n(-c2ccccc2)c1=O`, the call was inactive.

On to `O=C(O)c1ccc2c(c1)C(=O)N(c1cccc(C(=O)/C=C/c3ccccc3)c1)C2=O`, for which the result was inactive. Take `Cc1ccnc(-n2c(CCN3C(=O)c4ccccc4C3=O)nc3ccccc3c2=O)c1`: the call was inactive. As for `CC1CCCCN1C(=O)CCNC(=O)Cn1cnc2ccccc2c1=O` (configuration not stated), the call was inactive. The entry for `CCN(CC)C(=O)C1CCCN(Cc2ccc(OC)c(C)c2C)C1` (configuration not stated) is “inactive”.
